Whole data set: some 110,000 compounds, median “z-score” near -0.1, cut for the highest 2% near 2. The full list was thinned out, with the highest values kept by preference. Activity calls are given as the source filed them.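 The calls were made as follows: active = z-score in the third read window above 3 or below -3; inactive = the rest.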
Target: Metabotropic glutamate receptor 8 (Rattus norvegicus) (UniProt P70579)
Assay: rat mGluR8 modulators via GIRK flux, primary screen, cell-based, thallium flux, HTS (AID 488969)
Details: HEK293 rat mGluR8, GIRK (G protein-gated inwardly rectifying potassium channel) thallium flux, FluoZin2; at 10 µM; stronger effect = higher value; submaximal glutamate (EC20) added with thallium

Metabotropic glutamate receptor 8 (Rattus norvegicus), sequence (P70579 whole entry, looked up): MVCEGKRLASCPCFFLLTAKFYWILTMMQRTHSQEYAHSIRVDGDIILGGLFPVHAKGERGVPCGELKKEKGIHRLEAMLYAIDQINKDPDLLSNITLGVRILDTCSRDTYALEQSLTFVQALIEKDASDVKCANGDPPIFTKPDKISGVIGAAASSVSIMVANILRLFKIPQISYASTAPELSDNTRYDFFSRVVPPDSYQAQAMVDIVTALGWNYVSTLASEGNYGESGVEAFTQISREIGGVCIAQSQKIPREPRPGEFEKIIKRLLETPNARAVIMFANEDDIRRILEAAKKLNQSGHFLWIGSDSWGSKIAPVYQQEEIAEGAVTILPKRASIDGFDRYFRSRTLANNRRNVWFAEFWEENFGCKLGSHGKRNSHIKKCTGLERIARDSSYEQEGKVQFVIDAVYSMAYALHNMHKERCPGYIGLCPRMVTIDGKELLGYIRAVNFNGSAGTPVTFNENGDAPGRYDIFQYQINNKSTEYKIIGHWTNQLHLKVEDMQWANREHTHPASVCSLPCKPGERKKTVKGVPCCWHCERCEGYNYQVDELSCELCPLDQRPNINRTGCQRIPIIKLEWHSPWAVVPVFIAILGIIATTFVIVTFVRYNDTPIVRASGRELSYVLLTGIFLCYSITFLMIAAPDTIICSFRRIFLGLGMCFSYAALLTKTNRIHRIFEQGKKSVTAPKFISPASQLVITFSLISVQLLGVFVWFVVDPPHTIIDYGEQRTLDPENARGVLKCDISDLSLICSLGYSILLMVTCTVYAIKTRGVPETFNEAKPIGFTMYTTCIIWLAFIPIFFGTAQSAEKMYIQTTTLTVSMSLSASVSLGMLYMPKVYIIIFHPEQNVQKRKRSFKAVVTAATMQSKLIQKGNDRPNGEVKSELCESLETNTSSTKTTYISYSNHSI

| Structure (SMILES) | z-score |
| --- | --- |
| O=C(COc1ccc(S(=O)(=O)NC2CCCCC2)cc1)NCc1cccnc1 | -0.589 |
| CCOC(=O)Cc1csc(NC(=O)c2ccc(Br)o2)n1 | 0.017 |
| C=CCn1c(-c2cccc(OC)c2)n[nH]c1=S | -0.21 |
| CNCCCOc1ccc(C(C)(C)c2ccccc2)cc1 | 0.32 |
| Cc1ccc(C(=O)c2ccccc2C(=O)O)c(O)c1 | 0.0184 |
| Cc1ccc(NC(=O)COC(=O)c2ccccc2Nc2ccccc2)cc1 | -0.179 |
| Cc1ccc(CSc2ccc(-c3ccco3)nn2)cc1 | 0.361 |
| CC(C)NS(=O)(=O)c1ccc(NC(=O)C2CC3C=CC2C3)cc1 (stereo unspecified) | -0.0807 |
| O=C(NC(=S)NC1CCCCCC1)c1cncc(Br)c1 | 6.87 (active) |
| COc1ccccc1/C=C/C(=O)NC(=S)N(C)C1CCCCC1 | 4.46 (active) |
| CN(C)Cc1nc2c(c(=O)[nH]1)C(C)(C)Cc1ccccc1-2 | 0.00689 |
| S=c1[nH]nc(-c2ccc(Br)cc2)n1Cc1ccco1 | 2.41 |
| COc1cccc(NC(=S)N/N=C2\CC(C)(C)Oc3ccc(O)cc32)c1 | -0.0142 |
| O=C(N1CCOCC1)N1CCN(C(=O)N2CCOCC2)CC1 | -0.108 |
| C/C(Cn1cnc([N+](=O)[O-])n1)=N\NC(=O)c1ccc(Br)cc1 | -0.261 |
| CC(C)C(C)(C#N)NC(=O)CSc1nnc(-c2ccncc2)n1Cc1ccccc1 (stereo unspecified) | 0.023 |
| CC(C)(C)OC(=O)COc1cc(O)c2c(=O)cc(-c3ccccc3)oc2c1 | 4.76 (active) |
| CCC(C)n1c(=S)[nH]c2c(sc3ccc([N+](=O)[O-])cc32)c1=O (stereo unspecified) | 9.11 (active) |
| Cc1nccn1CC(O)COc1ccccc1 (stereo unspecified) | -0.0583 |
| Fc1ccccc1NC(=S)Nc1ccc(Br)cc1 | 0.657 |
| CNC(=S)N/N=C(\C)c1ccc(C(C)(C)C)cc1 | 2.03 |
| CCC(CC)COC(=O)C(C#N)c1nc2ccccc2nc1N1CCN(CC)CC1 (stereo unspecified) | 2.72 |
| S=c1[nH]nc(-c2ccco2)n1/N=C/c1ccc(Cl)cc1Cl | 6.87 (active) |

| Structure (SMILES) | z-score |
| --- | --- |
| CCN(CC)c1ccc2cc(-c3nnc(-c4ccc(Br)cc4)o3)c(=O)oc2c1 | -4 (active) |
| CCn1c(SCC(=O)Nc2cccc(NC(C)=O)c2)nnc1C(C)C | -0.322 |
| CN(C)S(=O)(=O)c1ccc(S(=O)(=O)NC2CCOC(C)(C)C2)cc1 (stereo unspecified) | -1.16 |
| O=C(NC(=S)N(Cc1ccccc1)Cc1ccccc1)C1CCCCC1 | 0.526 |
| COc1cc(NC(=O)c2ccco2)c(OC)cc1NC(=O)CSc1nnc(-c2cccs2)n1C | -1.07 |
| O=C(NC(=S)Nc1ccc2[nH]ncc2c1)c1ccccc1 | -0.139 |
| FC(F)Sc1ccc(NC(=S)NC2CCC(NC(=S)Nc3ccc(SC(F)F)cc3)CC2)cc1 (stereo unspecified) | -0.2 |
| COc1ccc(N2CCN(Cc3nc4ccsc4c(=O)[nH]3)CC2)cc1 | -0.255 |
| CCC(C)n1c(SCC(=O)Nc2cc(C)on2)nc2ccccc2c1=O (stereo unspecified) | 0.0932 |
| Cc1c(NC(=O)c2cc(-n3cnnc3)ccc2Cl)cccc1-c1nc2ccccc2o1 | -0.115 |
| O=C(Nc1ccc(Br)c(C(F)(F)F)c1)c1ccccc1 | 0.42 |
| CCOC(=O)CC1ON(C)C(=O)N1c1ccc([N+](=O)[O-])cc1 (stereo unspecified) | 0.0464 |
| CCC(=O)c1ccc(N2CCCCCC2)c(F)c1 | -0.499 |
| CN(Cc1ccccc1F)c1nc(-c2cccs2)nc2ccccc12 | 0.11 |
| COc1ccc(C2c3ccc4ccccc4c3Oc3ncn(Cc4ccco4)c(=N)c32)cc1OC (stereo unspecified) | 0.46 |
| Cc1ccc(C(=O)NC(=S)NNS(=O)(=O)c2ccc(C)cc2)cc1 | 0.234 |
| COc1ccccc1C(=O)COC(=O)c1ccccc1OCC(=O)Nc1ccc(SC(F)F)cc1 | 1.1 |
| Cc1ccc2nsnc2c1S(=O)(=O)NC1CC1 | 0.516 |
| N#CC1(Cc2ccc([N+](=O)[O-])cc2)c2ccccc2C=CN1C(=O)c1ccccc1 (stereo unspecified) | 2.08 |
| Cc1ccc2c(c1)C(c1ccc(F)cc1)N(C(=O)C1CC1)CC(=O)N2 (stereo unspecified) | 2.06 |
| COc1ccc(NC2CS(=O)(=O)CC2NCc2ccccc2)cc1 (stereo unspecified) | 0.261 |
| CCOc1nc(N(C)C)nc(-n2nnc(C(C)=O)c2C)n1 | -0.22 |
| COC(=O)Nc1nnc(Cc2ccccc2)s1 | -0.412 |

| Structure (SMILES) | z-score |
| --- | --- |
| NC1=NC2(CCCCC2)N(c2cccc(Cl)c2)C(N)=N1 | 0.453 |
| O=C(Nc1ccc2c(c1)OCO2)N1CCN(C(=O)C2CCCO2)CC1 (stereo unspecified) | 2.05 |
| C#CCN(C)CC/C=C1\c2ccccc2CSc2ccccc21 | 1.63 |
| Cc1ccc(Nc2nnc(SC/C(O)=C(\C#N)c3nc4ccccc4[nH]3)s2)c(C)c1 | -0.166 |
| CCOc1ccc2nc(/N=C/c3c(C)[nH]n(-c4ccccc4)c3=O)sc2c1 | 13.8 (active) |
| O=C(CCC(=O)OCC(=O)c1cccc([N+](=O)[O-])c1)Nc1cccc(Cl)c1Cl | -0.0921 |
| Cc1ccc(/C=N/Nc2ncc(Cl)cc2Cl)s1 | 0.576 |
| CCOC(=O)C1C(=O)C=C(c2ccc(NS(C)(=O)=O)cc2)CC1c1ccco1 (stereo unspecified) | 2.57 |
| CC(C)c1nc2cc3ccccc3cc2[nH]1 | 0.396 |
| Nc1nonc1C(=O)NCCNCc1ccccc1OCc1ccccc1F | 1.61 |
| Cc1ccc(N2C(=O)c3ccccc3C2Nc2ccccc2)nc1 (stereo unspecified) | -0.424 |
| CC(C)(C)c1ccc(OCc2ccc(C(=O)N/N=C3\CC4CC=CC34)cc2)cc1 (stereo unspecified) | -0.0236 |
| COc1ccc(C)cc1NC(=O)c1ccccc1NS(=O)(=O)c1cccc2cccnc12 | 2.02 |
| CCc1nnc(NC(=O)CSc2nnc(-c3ccncc3)n2C)s1 | -1.78 |
| COC(=O)COc1cccc(NC(=O)c2cccs2)c1 | -0.153 |
| CC1(c2ccccc2)CC(C)(C)N(C(=O)CSc2nnc(N)s2)c2ccccc21 (stereo unspecified) | -0.521 |
| COc1ccc(-n2c(C)nc3cc(C(=O)NCc4ccco4)ccc32)cc1 | 2.54 |
| COC(=O)c1ccc(NC(=S)NC2CCCCC2)cc1 | 0.1 |
| Cc1nc2cc(Nc3nnc(-c4ccccc4)c4ccccc34)ccc2n1C | -0.174 |
| CCCN(CCC)CCNC(=O)c1cc2c(=O)n(C)c3ccccc3c2n1C | 1.86 |
| CCc1ccc(C(=O)NC(=S)Nc2ccc3c(c2)OCCO3)cc1 | 0.946 |
| CCCC(=O)Nc1ccc(Cl)c(NC(=O)C(C)(C)C)c1 | -0.219 |
| O=C(NCC1CCN(c2ccc(S(=O)(=O)N3CCOCC3)cc2)CC1)c1cccc(Cl)c1 | 0.0384 |

| Structure (SMILES) | z-score |
| --- | --- |
| O=c1[nH]c(CS(=O)(=O)c2ccccc2)nc2ccccc12 | 3.08 (active) |
| Cc1ccc(-c2cc(-c3ccccc3)[nH]c(=S)c2C#N)cc1 | 3.09 (active) |
| COc1ccc(C(C(=O)NC(C)(C)C)N(CC2CCCO2)C(=O)CCC(=O)Nc2cc(C)on2)cc1 (stereo unspecified) | -0.202 |
| Cc1cc2c(cc1C)C(=O)NC(C)(C)C2 | 5.66 (active) |
| Cn1c2ccccc2c(=O)c2c(=O)n(-c3ccccc3)c(C3CCCCC3)nc21 | -1.31 |
| Cc1ccc2nsnc2c1S(=O)(=O)Nc1cccc2nsnc12 | 14.7 (active) |
| O=C(Nc1nc(-c2ccccc2)cs1)c1cccs1 | -0.61 |
| C[C@H](NC(=O)c1ccccc1Cl)C(=O)OCC(=O)N1CC2(C)CC1CC(C)(C)C2 (stereo partly specified) | 0.00588 |
| CCOC(=O)Cn1c(=O)oc2cc(S(=O)(=O)Nc3c(C)cc(C)cc3C)ccc21 | -0.223 |
| O=C(Nc1cc(C(F)(F)F)ccc1N1CCOCC1)c1cccs1 | 1.15 |
| O=C(NCc1ccco1)c1sc2ccccc2c1Cl | -0.649 |
| Fc1ccc(C(c2nnnn2Cc2ccco2)N2CCN(C3CCCCC3)CC2)cc1 (stereo unspecified) | 2.31 |
| CCc1cccc(NC(=O)CN(c2ccc(OC)cc2)S(=O)(=O)c2c(C)n[nH]c2C)c1 | 0.317 |
| Cc1ccnc(SCC(=O)Nc2c(C)n(C)n(-c3ccccc3)c2=O)n1 | -0.181 |
| COC(=O)c1sccc1NC(=O)CSc1ccccc1NS(=O)(=O)c1ccc(F)cc1 | 0.941 |
| CCC(=O)NC(=S)Nc1ccc(NC(=O)c2ccc(OC)cc2)cc1 | -0.111 |
| COc1ccc(S(=O)(=O)N2CCN(C(=O)NCc3ccccc3)CC2)cc1 | -0.0685 |
| CCOC(=O)C1CCN(C(=O)CSc2nnc(-c3ccco3)n2-c2ccccc2)CC1 | -0.369 |
| O=C(CS(=O)(=O)Cc1ccccc1)Nc1ccc(S(=O)(=O)N2CCOCC2)cc1 | -0.109 |
| O=C(O)CSc1nnnn1-c1ccc2c(c1)OCCO2 | -0.0806 |
| CCN1CCN(C(=O)C2c3cc(OC)c(OC)cc3C(=O)N(C)C2c2ccc(SC)cc2)CC1 (stereo unspecified) | 0.574 |
| CCOC(=O)c1c(C)[nH]c(C2=NNC(=Nc3ccccc3OC)SC2)c1C | -0.32 |
| O=C(CCCn1c(=S)[nH]c2cc3c(cc2c1=O)OCO3)N1CCN(c2ccc(Cl)cc2)CC1 | -0.36 |

| Structure (SMILES) | z-score |
| --- | --- |
| CCC1CCCCN1CC(=O)c1c(C)[nH]c2ccccc12 (stereo unspecified) | -0.699 |
| COc1ccc(C(C[N+](=O)[O-])c2c(-c3ccccc3)cc3ccccn23)cc1 (stereo unspecified) | 0.715 |
| CCOc1ccc(OCC(=O)Nc2ccc(OC)cc2)cc1 | -0.476 |
| Cc1cccc(S(=O)(=O)Nc2cccc3c2C(=O)c2ccccc2-3)c1 | 8.14 (active) |
| COn1c(SC(C)C)nc2ccccc2c1=O | -0.948 |
| O=C(NCc1ccccc1)c1sc(=S)n2c1[nH]c(=O)c1ccccc12 | -0.316 |
| CCCSc1nn2c(=O)c3ccccc3nc2s1 | -0.252 |
| O=C(CCCN1C(=O)c2cccc3cccc(c23)C1=O)N1CCN(c2ccccn2)CC1 | 0.0204 |
| COc1cc(C(=O)OCC(=O)Nc2ccc3c(c2)OC(F)(F)O3)ccc1OCc1c(C)noc1C | -0.513 |
| CSc1nc(C)cc(Oc2ccc(OCCOc3ccccc3)nn2)n1 | -0.702 |
| CCN(c1ccccc1)S(=O)(=O)c1cc(C(=O)Nc2cccc(Cl)c2)ccc1F | -0.0119 |
| Cc1ccc(-c2ccc(/C=N/NC(=S)Nc3ccccc3)o2)cc1[N+](=O)[O-] | 0.442 |
| CCOc1ccc2[nH]c(=O)c(C(c3nnnn3C3CCCCC3)N3CCN(CC)CC3)cc2c1 (stereo unspecified) | 0.408 |
| CCc1ccc(OCCOCC(O)CNC(C)CC)cc1 (stereo unspecified) | 0.0842 |
| COc1cccc(/C=c2\s/c(=C/C(=O)c3ccc(C)cc3)[nH]c2=O)c1OC | 1.51 |
| CN1CC2=Cc3ccccc3OC23Oc2ccccc2C=C3C1 | 2.01 |
| CCOC(=O)c1cn(-c2ccccc2CO)c2c(F)c(F)c(F)cc2c1=O | -0.237 |
| CC(CCc1ccccc1)NC(=O)C(=O)Nc1ccccc1 (stereo unspecified) | -0.109 |
| CCc1c(C(=O)Nc2nnc(C3CC3)s2)csc1C | 1.09 |
